High-throughput results: PubChem BioAssay, National Center for Advancing Translational Sciences (NCATS)
Pf growth 48h = inhibits P. falciparum growth in the first generation, 48 h. 310,000 compounds, 5.9% hits. P. falciparum luciferase growth in erythrocytes, 48 h. Potency, µM (top dose mostly 28.7 µM), hits mostly inhibitors
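Parasite viability was followed by luminescence of a genomically integrated firefly luciferase. Cultures held 0.1% parasitemia at 2% hematocrit (final), incubated under 5% CO2 at 37 C.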
SARS PLP yeast = inhibitors of SARS-CoV papain-like protease in yeast; S. cerevisiae expressing SARS-CoV PLpro, growth rescue; Potency, µM (series often up to 32.9 µM), usual class: activators; 330,000 compounds, 0.19% hits; AID 485353; calls by dose curve; further: nearly all actives have a fitted effect of over 55% in size
Shiga toxin inh = blocks Shiga toxin action in Vero cells; Vero cells, Shiga toxin protein synthesis inhibition reporter; AID 2315; inhibition, % at 38.7 µM; 290,000 compounds, 9.2% hits; in the data active means inhibition mostly above about 28%, no sharp cut-off; inactive means mostly below about 43%
NS1 inh = inhibitors of influenza NS1 protein function | Potency, µM (series often up to 46.1 µM) | 270,000 compounds, 0.4% hits | AID 2326; calls by dose curve; further: actives are rising curves; nearly all actives have a fitted effect of over 50% in size
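A cell-based growth assay was used: compounds that relieve NS1-induced slow growth of budding yeast raise OD600. Assay medium was yeast nitrogen base with ammonium sulphate and -URA supplement, pH 6.0, with 2% galactose.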
Pf growth 96h = P. falciparum growth inhibition at 96 hour, primary screen for plastid delayed-death inhibitors. P. falciparum luciferase reporter growth, 96 h. 320,000 compounds, 6.9% hits. Potency, µM (doses to about 28.7 µM), usual class: inhibitors
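Two-generation exposure (96 h) targets delayed-death phenotype. Reporter parasites carrying integrated firefly luciferase, in red cells at 2% hematocrit and 0.05% parasitemia final, kept at 37 C, 5% CO2; luminescence loss indicates inhibition.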
Cycloheximide cs = counter-screen hit for Shiga toxin inhibitors, cycloheximide; cell reporter, cycloheximide protein synthesis inhibition counterscreen; 300,000 compounds, 12% hits; AID 2314; max response, %; in the data active means max response mostly above about 13%, no sharp cut-off; inactive means mostly below about 14%; further: read at 38.3 µM for the half of the compounds with a filed dose
Hits are given with their value; - = inactive; ? = inconclusive; . = no result given; [ ] = remark or other dose. Compounds with a hit are over-represented: about 21% of the library has one in this group of screens. Unless noted, the call rests on the fitted dose curve; in most records, active means well fitted inhibition curve with a large enough effect; inconclusive means small, poorly fitted or top-dose-only effect, or another doubt; inactive means no such curve, though single readings can be large or run the other way.

SMILES	Pf growth 48h	SARS PLP yeast	Shiga toxin inh	NS1 inh	Pf growth 96h	Cycloheximide cs
O=C(NNC(=O)C1CC(=O)N(Cc2ccccc2)C1)c1ccc(Br)cc1 (stereo unspecified)	-	-	-	-	2.33µM	-
CCOC(=O)C1CCCN(c2c(NCCc3ccc(C)cc3)c(=O)c2=O)C1 (stereo unspecified)	?	-	-	-	-	-
CCOC(=O)c1c(C)[nH]c(C)c1C(=O)CN1C(=O)NC(CC(C)C)C1=O (stereo unspecified)	9.3µM	-	-	-	-	-
CCOC(=O)C1(Cc2ccccc2Cl)CCN(C(=O)c2cc(C)on2)CC1	-	-	40	-	?	28
Cc1ccc(-c2csc(N3CCN(S(=O)(=O)c4ccc5c(c4)NC(=O)CO5)CC3)n2)cc1	?	-	-	-	?	-
O=C(Nc1ccccc1)Nc1ccc2c(c1)CCC2	-	-	156	-	-	81
O=C(Nc1cc(Br)ccc1O)c1cc(-c2ccccc2)on1	2.1µM	-	-	-	?	14
COc1ccc(/C=C2\Sc3ccc(C(=O)N4CCOCC4)cc3N(C)C2=O)cc1	-	-	-	-	?	-
CCOc1ccc(NC(=O)c2ccc(NC(=O)c3ccc(NC(N)=O)cc3)cc2)cc1	.	-	.	.	.	.
COc1ccc2cc(-c3ccn[nH]3)ccc2c1	-[0.00184 µM]	-	79.9	-	-	31.7
COc1cccc(C(=O)NC2CC3CCCC(C2)N3CC(=O)Nc2ccccc2)c1 (stereo unspecified)	5.2µM	-	-	-	?	-
CC(C)n1cnc2c(N(C)c3cccc(Cl)c3)nc(N(CCO)CCO)nc21	13µM	-	-	-	9.3µM	-
C=CCOC(=O)C1=C[C@@H](c2csc3ccccc23)C[C@@H](OCc2ccc(CO)cc2)O1	?	-	-	-	13.1µM	-
O=[N+]([O-])c1cccc(-c2nc(-c3ccccc3)no2)c1	-	-	49	-	-	-
COCC(=O)Nc1c(C(=O)Nc2ccc3c(c2)OCCO3)oc2ccccc12	-	-	93	.	-	36
COc1cccc(NC(=O)CN2C(=O)NC3(CCc4ccccc43)C2=O)c1 (stereo unspecified)	-	-	.	.	-	.
O=C(O)/C=C/C(=O)Nc1ccc(Cl)c(C(=O)O)c1	-	-	51	-	-	19
COc1ccc(NS(=O)(=O)c2cccc(NC(=O)CCS(=O)(=O)c3ccccc3)c2)cc1	-	-	-	-	?	-
COC(=O)C1=CN(c2ccc(F)cc2)C=C(C(=O)OC)C1c1ccc([N+](=O)[O-])cc1	7.38µM	-	-	-	9.28µM	-
Cc1ccc(-c2cc(C(=O)NCCN3CCOCC3)no2)cc1	-	-	25	-	.	15
Cc1oc(-c2ccc(Cl)cc2)nc1CS(=O)CC(=O)N1CCC2(CC1)OCCO2 (stereo unspecified)	-	-	-	-	-	-
CC1(C)c2[nH]c3ccccc3c2C[C@H]2C(=O)N(CCCCCO)CC(=O)N21	?	-	-	-	-	-
Cc1ccc(N(Cc2cc3ccccc3[nH]c2=O)C(=O)c2cccs2)cc1C	12µM	-	-	-	?	-
O=C(NCCc1ccc(S(=O)(=O)N2CCCC2)cc1)c1cccs1	-	-	-	-	-	-
Oc1c(Br)cc(C2N=C(c3ccccc3Cl)NO2)cc1Br (stereo unspecified)	-	-	-	-	-	-
SMILES	Pf growth 48h	SARS PLP yeast	Shiga toxin inh	NS1 inh	Pf growth 96h	Cycloheximide cs
Cc1ccc2nc(SCC(=O)N3CCC(C)CC3)nc(=O)n2c1	-	-	.	.	?	.
COc1nnc(-c2ccc(C)cc2)c2ccccc12	?	-	-	-	?	-
CC(C)(C)c1ccc(C(=O)NCC(=O)N2CCCC2)cc1	-	-	-	-	-	25.5
O=C(c1ccccc1C(=O)N1CCN(c2ccccc2F)CC1)N1CCN(c2ccccc2F)CC1	?	-	-	-	.	-
O=C(O)CCCC(=O)Nc1ccccc1C(=O)N1CCOCC1	-	-	-	.	-	-
COc1ccc(/C=N/NC(=O)c2ccc(COc3cccc4cccnc34)cc2)cc1OC	-	-	-	-	?	-
[O-][n+]1c2ccccc2cc2ccccc21	2.62µM	-	.	.	7.38µM	.
CCOc1cc(C(=O)NC(C)Cc2cccs2)cc(OCC)c1OCC (stereo unspecified)	-	-	-	-	-	-
Cc1ccc(-c2nn(-c3ccccc3)cc2C(=O)N2CCN(c3ccccn3)CC2)cc1	?	-	42	.	?	-
CCOc1ccc(C(=O)N2CCSC2=S)cc1	-	-	-	-	-	-
CCOC(=O)c1c(O)c(Cl)c(C)[nH]c1=O	-	-	-	.	?	-
NNc1nnc2c3cc(F)ccc3n(Cc3ccccc3)c2n1	1.47µM	-	-	-	3.29µM	-
CCCn1nnc(NC(=O)c2ccc3ccccc3c2)n1	-	-	143	.	-	44
Cc1cc(OCC(=O)OCC(=O)NC2CCCCCC2)ccc1Cl	-	-	.	.	-	.
CCOc1ccc(-n2cc(C(=O)NC(C)C)c3cc(OC)c(OC)cc3c2=O)cc1	?	-	-	-	.	-
O=[N+]([O-])c1ccc(Nc2ccccc2O)c2nonc12	?	-	-	-	-	-
O=C(O)C(Cc1ccccc1)Nc1ccc([N+](=O)[O-])cc1[N+](=O)[O-] (stereo unspecified)	?	-	-	-	6.6µM	20
O=[N+]([O-])c1ccc(O)c(/C=N/Nc2ccc(Cl)nn2)c1	0.41µM	-	-	-	0.37µM	-
O=C(CCSc1ccccc1)NCCSCc1ccco1	-	-	-	-	?	11
O=C(c1nn(Cc2ccccc2)c(=O)c2ccccc12)N1CCN(C/C=C/c2ccccc2)CC1	12µM	-	-	-	7.4µM	-
Cc1c(CNC(=O)C2CCC(=O)N(CCc3ccccc3)C2)cnn1C (stereo unspecified)	-	-	-	-	-	-
O=C(CSc1ccc2nnc(-c3ccc(Cl)cc3)n2n1)N1CCN(c2ccccc2)CC1	.	.	.	-	.	.
Cc1ccc(CC(NC(=O)C2CCCCC2)C(=O)O)cc1 (stereo unspecified)	.	-	.	.	.	.
CCC(=O)c1ccc(OCC(=O)N2CCN(S(=O)(=O)c3ccc(Cl)s3)CC2)cc1	?	-	.	.	10.4µM	.
O=C(/C=C\c1ccc(-c2cccc([N+](=O)[O-])c2)o1)N1CCOCC1	-	-	61	-	-	37
CCOc1ccc(NS(=O)(=O)c2ccc(OC)c(NC(=O)c3ccc4c(c3)OCCO4)c2)cc1	-	-	-	-	?	-
COCCOC(=O)C1=C(C)NC(SCC(=O)NC(C)(C)C)=C(C#N)C1c1ccco1 (stereo unspecified)	?	?	-	-	.	-
Cc1ccc2nc(-c3ccncc3)cc(C(=O)NCc3ccccc3F)c2c1	?	-	-	-	14.7µM	-
O=C(Nc1nc(-c2cc3ccccc3o2)cs1)c1ccc(S(=O)(=O)N2CCCC2)cc1	-	-	-	-	13.1µM	-
